The test system of assay [1] is Wnt5a (protein binding on small-molecule microarray). Put plainly: Wnt5a binders on small-molecule microarray, primary screen, biophysical, 635/667 nm fluorescence (AID 1142).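 Also: fluorescence read at 667 nm with signal to noise per printed feature.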 The note with it: 635 nm fluorescence, higher = more signal.
The nature of assay [2]: cell viability in Huh7 cells, primary screen, cytotoxicity control for HCV replication inhibitor project, CellTiter-Glo luminescence, basal, 48 h (AID 1143).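 Also: Huh7 hepatoma cells carrying a hepatitis C replication reporter with no stimulus; test concentration not given here.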 The note with it: Huh7 HCV replicon, higher = more signal, called active from +8 up or from −8 down. Background: ATP-based viability assays read luminescence as a measure of living cells.
Assay [3] in a line: P. aeruginosa biofilm formation inhibitors, primary screen, PAO1 strain, BacTiter-Glo luminescence, LB-PBS (AID 1144). The conditions noted are these: 12 h, higher = more signal.
The nature of assay [4]: CREB reporter modulators without forskolin, primary screen, cell-based, PC12, CRE-LacZ reporter, unstimulated (AID 1145). The conditions noted are these: no forskolin, luminescence, 4.5 h, higher = more signal, called active from +8 up or from −8 down.
A short description of assay [5]: CREB reporter modulators under forskolin, primary screen, cell-based, PC12, CRE-LacZ reporter, forskolin-stimulated (AID 1146).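 Also: PC12 cells with 6xCRE LacZ reporter stimulated by forskolin 10 µM; beta-galactosidase reporter signal reflecting CREB driven transcription.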 The conditions noted are these: luminescence, 4.5 h, higher = more signal, called active from +8 up or from −8 down.
Assay [6] addresses Streptavidin (Streptomyces avidinii) (UniProt P22629). Nature of the assay: streptavidin binders on small-molecule microarray, primary screen, artefact control for SMM compound annotation, biophysical, 635/667 nm fluorescence (AID 1147).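 Also: signal reflects streptavidin binding to arrayed compounds as a control protein.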 The conditions noted are these: streptavidin binding, higher = more signal.
Assay [7] is described as follows: small-molecule binders of probe aInhba, primary screen, biochemical, small-molecule microarray, 635/667 nm fluorescence (AID 1148).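 Also: score merges 667nm spot fluorescence with signal-to-noise for antibody binding to printed compounds.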 The note with it: higher = more signal.
Assay [8] concerns the target Torsin-1A (Homo sapiens) (UniProt O14656). Put plainly: torsin A binders from cell lysate, primary screen, small-molecule microarray, wild-type, 635/667 nm (AID 1149). The note with it: COS7 hTOR1A-WT lysate, 635 nm fluorescence, higher = more signal.
For assay [9] the target is unchanged. Put plainly: small-molecule binders of mutant TOR1A in lysate, primary screen, cell lysate, small-molecule microarray, COS7 lysate, 635/667 nm fluorescence (AID 1150).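 Also: score pools 667 nm emission and signal to noise measuring lysate protein binding.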 The conditions noted are these: COS7 hTOR1A mutant lysate, 635 nm fluorescence, higher = more signal.
The test system of assay [10] is Sonic hedgehog protein (Shh). Put plainly: small-molecule binders of Shh protein, primary screen, biochemical, small-molecule microarray, 635/667 nm fluorescence (AID 1151).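 Also: Shh protein binding to compounds spotted on small-molecule microarray slides; score combines spot fluorescence intensity with signal-to-noise across triplicate slides.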 The note with it: small-molecule microarray binding, 635 nm fluorescence; higher = more signal.
A short description of assay [11]: E. coli DRC41 culture turbidity changes, primary screen, E. coli filamentation inducer project, strain DRC41, OD650, 48 h (AID 1152).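 Also: E. coli MC1000 strain DRC41 lacking acrAB efflux pump and sulA.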 The conditions noted are these: E. coli DRC41 (acrAB sulA), higher = more signal, called active from +8 up or from −8 down.
Assay [12] is described as follows: small-molecule binders of probe aLefty1, primary screen, biochemical, small-molecule microarray, 635/667 nm fluorescence (AID 1153).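 Also: score merges spot fluorescence with signal-to-noise ratio from the scanned slide images.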 The conditions noted are these: higher = more signal.
Assay [13] is described as follows: PSAC antagonists in infected red cells, primary screen, cell-based, P. falciparum Indochina, OD700, 1 h (AID 1154). The conditions noted are these: P. falciparum Indochina infected RBC osmotic lysis, higher = more signal, called active from +8 up or from −8 down.
Assay [14] in a line: PSAC antagonists in infected red cells, primary screen, cell-based, P. falciparum Indochina, OD700, 2 h (AID 1155).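 Also: lysis reports solute entry through the parasite surface anion channel PSAC; channel blockers reduce lysis of infected cells.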 The conditions noted are these: P. falciparum Indochina infected erythrocytes, osmotic lysis OD700; higher = more signal, called active from +8 up or from −8 down.
Assay [15] is described as follows: osmotic lysis modulators in infected erythrocytes, primary screen, PSAC antagonist project, cell-based, P. falciparum Indochina, OD700, 3 h (AID 1156). The note with it: higher = more signal, called active from +8 up or from −8 down.
Assay [16] is described as follows: PSAC antagonists in infected red cells, primary screen, cell-based, P. falciparum Indochina, OD700, 18 h (AID 1157). The note with it: P. falciparum Indochina infected erythrocytes, osmotic lysis OD700, 18 h; higher = more signal, called active from +8 up or from −8 down.
Assay [17] in a line: modulators of S6 phosphorylation in cells, primary screen, cell-based, A549, cytoblot, luminescence, serum-stimulated (AID 1158).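 Also: serum-stimulated A549 lung adenocarcinoma cells; signal is phosphorylated S6 detected by cytoblot immunostaining with HRP secondary.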 The conditions noted are these: A549 phospho-S6 cytoblot, 5 h, higher = more signal.
In assay [18] the target is NADPH oxidase 2 (Homo sapiens) (UniProt P04839). Put plainly: NOX2-dependent H2O2 signal modulators, primary screen, NOX inhibitor project, cell-based, HEK293-NOX2, PMA-stimulated, Amplex Red fluorescence (AID 1159). Also: test concentration not given here. The note with it: 45 min, higher = more signal, called active from +8 up or from −8 down.
Sequence of NADPH oxidase 2 (Homo sapiens) (P04839 whole entry, looked up): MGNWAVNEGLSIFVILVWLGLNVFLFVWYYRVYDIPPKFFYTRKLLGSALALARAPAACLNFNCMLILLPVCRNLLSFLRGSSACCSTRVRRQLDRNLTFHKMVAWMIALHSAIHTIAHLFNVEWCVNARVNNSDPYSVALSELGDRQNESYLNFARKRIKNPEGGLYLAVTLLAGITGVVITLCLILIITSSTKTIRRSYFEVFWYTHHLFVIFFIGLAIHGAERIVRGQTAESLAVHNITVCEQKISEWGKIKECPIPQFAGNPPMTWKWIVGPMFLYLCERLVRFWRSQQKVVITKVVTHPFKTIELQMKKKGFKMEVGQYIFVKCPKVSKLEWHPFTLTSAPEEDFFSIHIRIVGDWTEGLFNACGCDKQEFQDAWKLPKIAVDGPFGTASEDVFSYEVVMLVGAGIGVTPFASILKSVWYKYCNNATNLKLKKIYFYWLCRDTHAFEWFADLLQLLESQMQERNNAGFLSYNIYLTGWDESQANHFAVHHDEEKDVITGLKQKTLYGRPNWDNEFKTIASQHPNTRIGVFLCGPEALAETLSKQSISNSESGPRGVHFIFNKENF
Assay [19] concerns the target NADPH oxidase 4 (Homo sapiens) (UniProt Q9NPH5). Nature of the assay: NOX4-dependent H2O2 signal modulators, primary screen, NOX inhibitor project, cell-based, HEK293-NOX4, tetracycline-induced, Amplex Red fluorescence (AID 1160). The note with it: 45 min, higher = more signal, called active from +8 up or from −8 down.
Assay [20] concerns the target NADPH oxidase 5 (Homo sapiens) (UniProt Q96PH1). Nature of the assay: NOX5-dependent H2O2 signal modulators, primary screen, NOX inhibitor project, cell-based, HEK293-NOX5, Amplex Red fluorescence (AID 1161). The conditions noted are these: HEK293-NOX5, ionomycin, 45 min, higher = more signal.

The source made the active and inactive calls. Unless noted, no rule for the calls is given here.

Sequence of NADPH oxidase 4 (Homo sapiens) (Q9NPH5 whole entry, looked up): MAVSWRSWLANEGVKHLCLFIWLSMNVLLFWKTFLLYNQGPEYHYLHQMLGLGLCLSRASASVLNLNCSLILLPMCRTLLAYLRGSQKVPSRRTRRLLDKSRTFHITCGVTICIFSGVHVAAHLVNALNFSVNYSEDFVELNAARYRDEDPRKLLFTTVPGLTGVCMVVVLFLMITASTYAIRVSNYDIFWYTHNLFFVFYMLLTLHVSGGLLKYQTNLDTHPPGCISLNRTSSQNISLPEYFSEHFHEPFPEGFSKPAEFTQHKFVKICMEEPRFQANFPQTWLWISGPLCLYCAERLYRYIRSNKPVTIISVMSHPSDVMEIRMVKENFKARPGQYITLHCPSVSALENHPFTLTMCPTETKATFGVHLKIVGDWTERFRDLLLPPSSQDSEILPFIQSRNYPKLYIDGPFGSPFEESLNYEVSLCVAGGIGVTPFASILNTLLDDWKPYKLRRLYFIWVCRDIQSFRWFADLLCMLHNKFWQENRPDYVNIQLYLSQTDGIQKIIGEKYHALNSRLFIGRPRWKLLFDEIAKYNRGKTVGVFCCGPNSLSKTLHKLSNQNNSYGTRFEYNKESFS
Sequence of Streptavidin (Streptomyces avidinii) (P22629 whole entry, looked up): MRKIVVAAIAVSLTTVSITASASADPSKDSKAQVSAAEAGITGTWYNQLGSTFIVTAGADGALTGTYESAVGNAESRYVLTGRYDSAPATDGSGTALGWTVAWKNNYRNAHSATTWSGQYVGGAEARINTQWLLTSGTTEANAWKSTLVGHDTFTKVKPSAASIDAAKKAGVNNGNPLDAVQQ
Sequence of NADPH oxidase 5 (Homo sapiens) (Q96PH1 whole entry, looked up): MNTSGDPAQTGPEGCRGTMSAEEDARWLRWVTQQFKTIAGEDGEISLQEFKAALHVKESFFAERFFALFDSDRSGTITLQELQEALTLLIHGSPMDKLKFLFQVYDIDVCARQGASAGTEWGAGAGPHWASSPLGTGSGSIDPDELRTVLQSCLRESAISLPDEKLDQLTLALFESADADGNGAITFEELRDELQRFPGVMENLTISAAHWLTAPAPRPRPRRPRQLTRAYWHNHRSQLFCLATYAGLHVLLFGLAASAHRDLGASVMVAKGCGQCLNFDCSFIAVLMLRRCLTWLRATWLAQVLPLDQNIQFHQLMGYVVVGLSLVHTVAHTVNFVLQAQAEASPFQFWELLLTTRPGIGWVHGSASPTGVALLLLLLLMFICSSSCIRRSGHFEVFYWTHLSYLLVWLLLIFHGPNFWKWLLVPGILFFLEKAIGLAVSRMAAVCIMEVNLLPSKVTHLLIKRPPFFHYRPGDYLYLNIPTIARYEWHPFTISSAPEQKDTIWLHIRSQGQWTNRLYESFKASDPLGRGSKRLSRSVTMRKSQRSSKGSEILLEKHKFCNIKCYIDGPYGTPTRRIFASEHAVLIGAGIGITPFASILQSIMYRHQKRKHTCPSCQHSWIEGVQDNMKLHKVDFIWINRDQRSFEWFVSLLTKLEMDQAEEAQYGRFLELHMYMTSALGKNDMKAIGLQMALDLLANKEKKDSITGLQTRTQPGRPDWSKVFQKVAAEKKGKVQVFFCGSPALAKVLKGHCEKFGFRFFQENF
Sequence of Torsin-1A (Homo sapiens) (O14656 whole entry, looked up): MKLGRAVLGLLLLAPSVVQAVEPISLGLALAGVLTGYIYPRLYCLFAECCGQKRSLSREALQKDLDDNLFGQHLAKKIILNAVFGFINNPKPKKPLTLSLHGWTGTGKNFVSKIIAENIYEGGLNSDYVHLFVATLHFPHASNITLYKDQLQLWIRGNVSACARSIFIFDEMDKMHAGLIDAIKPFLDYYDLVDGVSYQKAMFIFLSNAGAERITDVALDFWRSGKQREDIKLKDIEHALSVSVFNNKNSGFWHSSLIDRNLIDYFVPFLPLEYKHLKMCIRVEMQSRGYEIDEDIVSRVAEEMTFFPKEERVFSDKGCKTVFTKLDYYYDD

Turning to `[N-]=[N+]=Nc1ccccc1C[C@]1(C(=O)N2CCCCC2)N=C(c2ccc(OCCCO)cc2)O[C@H]1c1ccccc1`, the composite z-score worked out at 0.982 in assay [1]; 1.15 in assay [6]; 0.696 in [7]; 0.351 in the assay with Torsin-1A (Homo sapiens) [8]; 0.402 with Torsin-1A (Homo sapiens) [9]; 1.05 in [10]. Moreover, the composite z-score in [12] came out at 0.179. For the same compound, the z-score in [2] is -4.56 (inactive); in [3] it was 0.0619 (inactive); in assay [4], -0.506 (inactive); in assay [5], -0.0671 (inactive); in assay [11], 0.699 (inactive); in [13] it was 18 (active). Further, the z-score was 4.52 (inactive) in [14]; 3.48 (inactive) in assay [15]; 1.87 (inactive) in [16]; -0.0985 in assay [17]; -1.76 (inactive) in assay [18]; -0.593 (inactive) in assay [19]. This compound displayed a z-score in assay [20] of -1.68.
Regarding `O=C1c2ccccc2[C@](Cc2ccccc2I)(C(=O)NCCN2CCOCC2)[C@H](c2ccc(CO)cc2)N1Cc1ccccc1C(F)(F)F`, the composite z-score in [1] is 0.0104; in assay [6], 0.515; in assay [7], -0.038; with Torsin-1A (Homo sapiens) [8], 0.717; with Torsin-1A (Homo sapiens) [9], 0.469; in assay [10] it was 0.468. The same compound showed a composite z-score in assay [12] of 0.284. Moreover, the z-score in assay [2] was -3.41 (inactive); in assay [3] it was 0.588 (inactive); in assay [4], 0.0909 (inactive); in [5], 0.655 (inactive); in assay [11], -2.6 (inactive); in assay [13], 7.91 (inactive). For the same compound, the z-score is 1.13 (inactive) in assay [14]; 1.59 (inactive) in assay [15]; 0.65 (inactive) in assay [16]; 0.401 in [17]; -1.06 (inactive) in [18]; 0.814 (inactive) in [19]. This compound yielded a z-score in [20] of 1.15.
Regarding `COc1cc(Cc2cc3c(c(-c4ccccc4)n2)[Si](C(C)C)(C(C)C)OC3)cc(OC)c1OC`, the composite z-score is 0.26 in [1]; 1.89 in [6]; 0.161 in assay [7]; -0.226 with Torsin-1A (Homo sapiens) [8]; -0.141 with Torsin-1A (Homo sapiens) [9]; 0.143 in assay [10]. The composite z-score in [12] is 0.0299. Besides, the z-score in [2] is -0.324 (inactive); in assay [3], -0.546 (inactive); in assay [4], -0.113 (inactive); in [5] it was -0.437 (inactive); in [11] it was 0.752 (inactive); in assay [13], 1.62 (inactive). Besides, the z-score was 0.702 (inactive) in assay [14]; 0.84 (inactive) in [15]; 0.332 (inactive) in [16]; 0.159 in assay [17]; 1.04 (inactive) in assay [18]; 0.424 (inactive) in [19]. The z-score in assay [20] was found to be 0.0407.
With `C=C(COC)C(=O)CC[C@@H](OC(=O)c1ccccc1-c1ccccc1C(=O)O)c1ccccc1OCCO`, the composite z-score is 0.502 in [1]; -0.695 in assay [6]; -0.0762 in assay [7]; 1.49 with Torsin-1A (Homo sapiens) [8]; 0.0126 with Torsin-1A (Homo sapiens) [9]; 1.45 in [10]. The same compound showed a composite z-score in assay [12] of -0.103. For the same compound, the z-score in assay [2] is -0.714 (inactive); in [3], -0.693 (inactive); in assay [4], 2.73 (inactive); in [5], 15.8 (active); in assay [11], -0.564 (inactive); in assay [13], 5.01 (inactive). The z-score in assay [14] was 0.281 (inactive); in [15], 1.03 (inactive); in [16], -0.209 (inactive); in [17], -0.813; in [18] it was 0.26 (inactive); in [19], -0.182 (inactive). Further, in assay [20], the z-score was -0.933.
In the case of `Cc1ccc(S[C@]2(C(=O)NCC(C)C)CC(=O)N(C(C)C)[C@@H]2c2ccc(CO)cc2I)cc1`, the composite z-score in assay [1] is 0.241; in [6], -0.807; in [7], -0.173; with Torsin-1A (Homo sapiens) [8], -0.782; with Torsin-1A (Homo sapiens) [9], -0.607; in assay [10], -1.07. The compound further gave a composite z-score in assay [12] of 0.245. Besides, the z-score in assay [2] is -1.44 (inactive); in assay [3], 0.502 (inactive); in assay [4], 0.0909 (inactive); in [5] it was 0.205 (inactive); in assay [11], 0.746 (inactive); in [13], 4.28 (inactive). Further, the z-score in assay [14] is 0.965 (inactive); in assay [15], 0.504 (inactive); in assay [16], 0.279 (inactive); in assay [17], 0.363; in [18] it was 2.02 (inactive); in assay [19], -0.511 (inactive). This compound also yielded a z-score in assay [20] of 1.9.
Regarding `CC(=O)NCCCC[C@@H]1NC(=O)[C@H]2C[C@@H](C(=O)O)[C@@H](c3cccc(OCCO)c3)N2C1=O`, the composite z-score in assay [1] was 0.847; in [6], 1.62; in [7], -0.153; with Torsin-1A (Homo sapiens) [8], 1.33; with Torsin-1A (Homo sapiens) [9], 1.24; in assay [10], 1.59. Also, the composite z-score in [12] turned out to be 0.189. Further, the z-score in assay [2] was -0.353 (inactive); in assay [3] it was -0.814 (inactive); in assay [4], 1.94 (inactive); in [5], 0.0364 (inactive); in [11] it was -0.442 (inactive); in [13], 1.15 (inactive). In addition, the z-score in [14] was 0.821 (inactive); in assay [15], -1.42 (inactive); in assay [16], 0.253 (inactive); in assay [17], 0.435; in assay [18], 0.956 (inactive); in assay [19] it was 0.197 (inactive). In assay [20], this compound displayed a z-score of -0.0358.
Consider `COCCOC(=O)N1C(=O)[C@@]2(c3cc(C#CCNC(N)=O)ccc31)[C@H](c1ccccc1OCCO)N1[C@H](c3ccccc3)[C@H](c3ccccc3)OC(=O)[C@H]1[C@@H]2C(=O)N1CCCCCCC1`, for which the composite z-score in assay [1] turned out to be 0.112; in assay [6] it was 0.777; in [7] it was 0.168; in the assay with Torsin-1A (Homo sapiens) [8], 0.419; with Torsin-1A (Homo sapiens) [9], 0.367; in assay [10], 0.83. Also, in assay [12], the composite z-score stood at 0.359. The z-score in assay [2] was -0.923 (inactive); in assay [3], 0.342 (inactive); in assay [4], 0.2 (inactive); in assay [5] it was 1.97 (inactive); in assay [11], -0.583 (inactive); in assay [13], 1.21 (inactive). Besides, the z-score in assay [14] is 0.696 (inactive); in assay [15], 0.346 (inactive); in assay [16], 0.238 (inactive); in [17] it was -0.418; in assay [18], 1.39 (inactive); in [19] it was 1.05 (inactive). In assay [20], the z-score was 0.903.
Turning to `COCCOC(=O)N1C(=O)[C@@]2(c3cc(C#CC4(O)CCCCCC4)ccc31)[C@H](C(N)=O)[C@H]1C(=O)O[C@H](c3ccccc3)[C@H](c3ccccc3)N1[C@@H]2c1ccc(OCCO)cc1`, the composite z-score came to 0.309 in [1]; 0.84 in assay [6]; 0.201 in assay [7]; 0.838 in the assay with Torsin-1A (Homo sapiens) [8]; 0.637 in the assay with Torsin-1A (Homo sapiens) [9]; 1.24 in assay [10]. Further, the composite z-score in assay [12] was determined as 0.0861. The z-score is -4.36 (inactive) in assay [2]; -0.295 (inactive) in [3]; 0.362 (inactive) in assay [4]; 0.0846 (inactive) in [5]; -0.0172 (inactive) in assay [11]; 3.59 (inactive) in [13]. For the same compound, the z-score is 1.45 (inactive) in assay [14]; 0.843 (inactive) in assay [15]; 1.01 (inactive) in assay [16]; 0.0826 in [17]; 1.52 (inactive) in assay [18]; 0.984 (inactive) in [19]. The z-score in [20] was determined as 0.923.

These data come from PubChem BioAssay.
